Results on 20 molecules are retold here after PubChem BioAssay (EPA / NIEHS).

Records with an inconclusive call do not appear. Active and inactive are the calls of the source. The calls were made as follows: active = hit-call score of the fitted dose curve at least 0.9, where 1 is the maximum; inconclusive = response in the unintended direction; inactive = score below 0.9.

Test [1] has as its target human Ephrin type-A Receptor 1 (EphA1), EPHA1 (gene 2041) (UniProt P21709). The experiment in a line: NVS_ENZ_hEphA1: NovaScreen (NVS) Enzymatic Assay for human Ephrin type-A Receptor 1 (EphA1) (AID 2283158).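 Also: activity is signal loss versus DMSO meaning EphA1 kinase inhibition.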 Summed up: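 Fluorescent substrate conversion, resolved by mobility-shift separation, measured 1 hour post-dosing using recombinant enzyme; signal loss relative to DMSO baseline. Single-concentration duplicates at 25 uM preceded singleton concentration series topping at 50 uM.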

Test [2] deals with human Esterase Plasma (ES), BCHE (gene 590) (UniProt P06276). The experiment in a line: NVS_ENZ_hES: NovaScreen (NVS) Enzymatic Assay for human Esterase Plasma (ES) (AID 2283157). Summed up:
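Screening ran at 25 uM in duplicate, followed by singleton concentration series reaching 50 uM for actives. Human plasma protein, colorimetric detection, 0.25 h exposure, DMSO negative control.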

The target of test [3] is Histone deacetylase 3 (Homo sapiens) (UniProt O15379). The experiment in a line: NVS_ENZ_hHDAC3: NovaScreen (NVS) Enzymatic Assay for human Histone Deacetylase 3 (HDAC3) (AID 2283163). In outline: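 Cell-free enzyme format: loss of fluorescent product after mobility-shift separation, 1 h incubation, recombinant human HDAC3. Single 25 uM duplicate screen first, then concentration series to a 50 uM top for hits; DMSO as baseline.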
Chain of Histone deacetylase 3 (Homo sapiens) (O15379 whole entry, looked up): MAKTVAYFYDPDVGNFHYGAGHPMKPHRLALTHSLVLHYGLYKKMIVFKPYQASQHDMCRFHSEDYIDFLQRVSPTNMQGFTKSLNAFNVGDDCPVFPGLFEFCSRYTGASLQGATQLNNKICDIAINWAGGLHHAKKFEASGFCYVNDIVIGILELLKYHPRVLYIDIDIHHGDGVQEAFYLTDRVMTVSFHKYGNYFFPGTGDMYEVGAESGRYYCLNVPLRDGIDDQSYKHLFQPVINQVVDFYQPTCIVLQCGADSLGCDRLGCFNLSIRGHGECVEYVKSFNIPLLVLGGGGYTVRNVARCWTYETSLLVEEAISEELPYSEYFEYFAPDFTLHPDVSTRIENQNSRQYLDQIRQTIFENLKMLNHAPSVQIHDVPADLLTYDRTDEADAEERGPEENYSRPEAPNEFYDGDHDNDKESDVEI

Test [4] has as its target CDK2 (gene 1017) (UniProt P24941). The experiment in a line: NVS_ENZ_hCDK2: NovaScreen (NVS) Enzymatic Assay for human Cyclin-Cependent Kinase 2 (CDK2) (AID 2283144). Summed up:
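Compounds screened in duplicate at 25 uM, then in singleton concentration-response to a maximum of 50 uM, against recombinant CDK2; kinase activity read 1 hr after dosing by fluorescence with mobility-shift separation of substrate and product.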

Test [5] has as its target human Colony Stimulating Factor 1 Receptor (CSF1R), CSF1R (gene 1436) (UniProt P07333). The experiment in a line: NVS_ENZ_hCSF1R: NovaScreen (NVS) Enzymatic Assay for human Colony Stimulating Factor 1 Receptor (CSF1R) (AID 2283150). Summed up: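 Compounds screened in duplicate at 25 uM, then concentration-response (top 50 uM) for those passing threshold such as 30% inhibition; recombinant CSF1R activity measured 1 h post-dosing via fluorescent substrate/product mobility-shift separation, loss of signal versus DMSO.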

The target in test [6] is human Dual Specificity Protein Phosphatase 3 (DUSP3), DUSP3 (gene 1845) (UniProt P51452). The experiment in a line: NVS_ENZ_hDUSP3: NovaScreen (NVS) Enzymatic Assay for human Dual Specificity Protein Phosphatase 3 (DUSP3) (AID 2283152). In outline: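 Cell-free fluorescence-intensity enzyme activity assay with recombinant protein and substrate; loss of signal fitted relative to DMSO baseline. Primary screen in duplicate at 25 uM, actives then run in concentration series; measured 0 h after dosing.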
Chain of human Dual Specificity Protein Phosphatase 3 (DUSP3), DUSP3 (gene 1845) (P51452 whole entry, looked up): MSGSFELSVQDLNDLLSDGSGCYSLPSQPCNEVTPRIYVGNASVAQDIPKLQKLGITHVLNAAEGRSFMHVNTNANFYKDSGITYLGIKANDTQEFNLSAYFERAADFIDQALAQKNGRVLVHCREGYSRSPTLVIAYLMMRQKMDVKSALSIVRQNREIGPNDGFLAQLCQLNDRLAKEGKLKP

Test [7] addresses human Elastase, ELANE (gene 1991) (UniProt P08246). The experiment in a line: NVS_ENZ_hElastase: NovaScreen (NVS) Enzymatic Assay for human Elastase (AID 2283153). In outline: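 Concentration-response to 50 uM max, run singly for chemicals passing a threshold (e.g., 30% inhibition) in a duplicate 25 uM single-point screen. Neutrophil-derived human elastase, absorbance read-out of enzyme activity at 1.5 h; DMSO baseline.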

For test [8], the target named is human FYN Proto-Oncogene, Src family Tyrosine Kinase (Fyn), FYN (gene 2534) (UniProt P06241). The experiment in a line: NVS_ENZ_hFyn: NovaScreen (NVS) Enzymatic Assay for human FYN Proto-Oncogene, Src family Tyrosine Kinase (Fyn) (AID 2283161). Summed up:
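Cell-free kinase activity read by fluorescence after mobility-shift separation of substrate and product, 1 h post-dose. Initial single concentration 25 uM in duplicate, then concentration-response follow-up; DMSO baseline.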

For test [9], the target named is Glycogen synthase kinase-3 beta (Homo sapiens) (UniProt P49841). The experiment in a line: NVS_ENZ_hGSK3b: NovaScreen (NVS) Enzymatic Assay for human Glycogen Synthase Kinase-3 beta (GSK3b) (AID 2283165). Summed up: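 Recombinant enzyme with specific fluorescent substrate, 1 h, product separated by electrophoretic mobility shift. Primary duplicate screen at 25 uM; actives (e.g. 30% inhibition) followed in singleton concentration-response to 50 uM. Signal loss fitted versus DMSO.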
Chain of Glycogen synthase kinase-3 beta (Homo sapiens) (P49841 whole entry, looked up): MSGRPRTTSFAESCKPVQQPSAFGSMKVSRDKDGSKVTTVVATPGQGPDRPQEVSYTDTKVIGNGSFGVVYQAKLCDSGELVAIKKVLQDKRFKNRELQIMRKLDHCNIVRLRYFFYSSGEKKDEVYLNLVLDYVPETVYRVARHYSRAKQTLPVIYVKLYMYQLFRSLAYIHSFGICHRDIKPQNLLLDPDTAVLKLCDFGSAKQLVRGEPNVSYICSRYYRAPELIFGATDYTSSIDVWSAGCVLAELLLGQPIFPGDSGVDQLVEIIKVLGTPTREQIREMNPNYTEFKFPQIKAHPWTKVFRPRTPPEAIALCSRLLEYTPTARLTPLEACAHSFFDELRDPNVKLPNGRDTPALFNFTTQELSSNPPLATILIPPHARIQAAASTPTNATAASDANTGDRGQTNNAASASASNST

Test [10] deals with human Janus Kinase 2 (Jak2), JAK2 (gene 3717) (UniProt O60674). The experiment in a line: NVS_ENZ_hJak2: NovaScreen (NVS) Enzymatic Assay for human Janus Kinase 2 (Jak2) (AID 2283169). Summed up: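 Single-point duplicate screen at 25 uM, with hits run in concentration series to a 50 uM top dose. Substrate-product separation by mobility shift with fluorescence detection, 1 h post-dosing; DMSO baseline.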

Test [11] concerns the target human c-Jun N-terminal Kinases (JNK2), MAPK9 (gene 5601) (UniProt P45984). The experiment in a line: NVS_ENZ_hJNK2: NovaScreen (NVS) Enzymatic Assay for human c-Jun N-terminal Kinases (JNK2) (AID 2283171). In outline: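 Chemicals first tested in duplicate at 25 uM, then in singleton concentration series up to 50 uM, against extracted JNK2 enzyme. Activity loss read by fluorescence with mobility-shift separation 1 h post-dose; DMSO baseline.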

In test [12] the target is human LYN Proto-Oncogene, Src family Tyrosine Kinase (LynA), LYN (gene 4067) (UniProt P07948). The experiment in a line: NVS_ENZ_hLynA: NovaScreen (NVS) Enzymatic Assay for human LYN Proto-Oncogene, Src family Tyrosine Kinase (LynA) (AID 2283173). Summed up:
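Recombinant kinase with fluorescent substrate; product separated from substrate by electrophoretic mobility shift and read 1 h after dosing. Duplicate screen at 25 uM, then concentration-response up to 50 uM; activity scored as signal loss against DMSO.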

The target of test [13] is Mitogen-activated protein kinase 3 (Homo sapiens) (UniProt P27361). The experiment in a line: NVS_ENZ_hMAPK3: NovaScreen (NVS) Enzymatic Assay for human Mitogen-Activated Protein Kinase 3 (MAPK 3) (AID 2283177). In outline: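 Chemicals were first tested in duplicate at 25 uM, with hits re-run as concentration series (max 50 uM). Recombinant enzyme activity, measured 1 h post-dose in a cell-free format, was read by fluorescence/mobility shift relative to DMSO.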
Chain of Mitogen-activated protein kinase 3 (Homo sapiens) (P27361 whole entry, looked up): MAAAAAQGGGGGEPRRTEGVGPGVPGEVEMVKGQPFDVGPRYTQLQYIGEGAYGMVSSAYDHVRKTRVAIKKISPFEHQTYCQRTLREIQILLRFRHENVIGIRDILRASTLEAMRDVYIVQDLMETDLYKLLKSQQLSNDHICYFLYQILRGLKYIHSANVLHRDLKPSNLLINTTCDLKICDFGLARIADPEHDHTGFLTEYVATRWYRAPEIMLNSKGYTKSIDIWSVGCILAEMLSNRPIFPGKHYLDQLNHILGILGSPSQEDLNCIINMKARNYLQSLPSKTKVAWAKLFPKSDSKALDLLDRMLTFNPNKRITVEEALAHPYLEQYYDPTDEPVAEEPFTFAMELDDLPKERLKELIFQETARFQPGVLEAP

The target of test [14] is Collagenase 3 (Homo sapiens) (UniProt P45452). The experiment in a line: NVS_ENZ_hMMP13: NovaScreen (NVS) Enzymatic Assay for human Matrix Metalloproteinase-13 (MMP13) (AID 2283182). Summed up: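 Recombinant MMP13 cleaving fluorescent substrate, cell-free, measured 1 h after dosing. Primary duplicate screen at 25 uM; actives tested in concentration-response up to 50 uM; loss of signal relative to DMSO.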

Test [15] concerns the target human Casein Kinase 1-delta (CK1D), CSNK1D (gene 1453) (UniProt P48730). The experiment in a line: NVS_ENZ_hCK1D: NovaScreen (NVS) Enzymatic Assay for human Casein Kinase 1-delta (CK1D) (AID 2283148). Summed up:
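Recombinant human CK1-delta, cell-free; fluorescent substrate with electrophoretic mobility-shift separation of product, read 1 h after dosing. Single 25 uM duplicate screen, then concentration-response up to 50 uM; loss of signal vs DMSO.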

For test [16], the target named is human MAP Kinase-Activated Protein Kinase 2 (MAPKAPK2), MAPKAPK2 (gene 9261) (UniProt P49137). The experiment in a line: NVS_ENZ_hMAPKAPK2: NovaScreen (NVS) Enzymatic Assay for human MAP Kinase-Activated Protein Kinase 2 (MAPKAPK2) (AID 2283178). In outline:
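Chemicals screened in duplicate at 25 uM, then to 50 uM top concentration in concentration-response, against recombinant human MAPKAPK2; substrate conversion read 1 hr post-dosing by fluorescence after electrophoretic mobility-shift separation, loss-of-signal relative to DMSO.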

Test [17] deals with human Matrix Metalloproteinase-3 (MMP3), MMP3 (gene 4314) (UniProt P08254). The experiment in a line: NVS_ENZ_hMMP3: NovaScreen (NVS) Enzymatic Assay for human Matrix Metalloproteinase-3 (MMP3) (AID 2283185). Summed up:
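Fluorescent substrate turnover by recombinant MMP3 read after 1 h, signal loss scored against DMSO. Compounds first run in duplicate at 25 uM single dose, then actives confirmed by concentration series.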

In test [18] the target is human Mitogen- and Stress-activated Protein Kinase-1 (Msk1), RPS6KA5 (gene 9252) (UniProt O75582). The experiment in a line: NVS_ENZ_hMsk1: NovaScreen (NVS) Enzymatic Assay for human Mitogen- and Stress-activated Protein Kinase-1 (Msk1) (AID 2283187). In outline: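 Chemicals first run in duplicate at 25 uM, with actives followed up in singleton concentration series to 50 uM maximum. Enzyme activity came from substrate/product mobility-shift separation with fluorescence detection after 1 h incubation of the recombinant protein.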

For test [19], the target named is human Phosphodiesterase 4A1 (PDE4A1), PDE4A (gene 5141) (UniProt P27815). The experiment in a line: NVS_ENZ_hPDE4A1: NovaScreen (NVS) Enzymatic Assay for human Phosphodiesterase 4A1 (PDE4A1) (AID 2283191). Summed up:
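Fluorescent substrate turnover by recombinant PDE4A1 read after 1 h by mobility-shift separation. Primary duplicate screen at 25 uM; hits retested in concentration series with a 50 uM maximum, relative to DMSO.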

Test [20] concerns the target human Matrix Metalloproteinase-9 (MMP9), MMP9 (gene 4318) (UniProt P14780). The experiment in a line: NVS_ENZ_hMMP9: NovaScreen (NVS) Enzymatic Assay for human Matrix Metalloproteinase-9 (MMP9) (AID 2283190).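 Also: cell-free recombinant MMP9 protease activity read by fluorescent substrate signal; active means inhibition seen as loss of fluorescence signal versus DMSO.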 In outline:
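Screening concentration 25 uM, duplicate wells, then dose series for confirmation. Cell-free enzymatic reaction measured by fluorescence intensity 1 h post-dosing; decreased signal versus DMSO taken as activity.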

Usually AC50 stands for the concentration giving half of the maximal activity seen.

Chain of human Ephrin type-A Receptor 1 (EphA1), EPHA1 (gene 2041) (P21709 whole entry, looked up): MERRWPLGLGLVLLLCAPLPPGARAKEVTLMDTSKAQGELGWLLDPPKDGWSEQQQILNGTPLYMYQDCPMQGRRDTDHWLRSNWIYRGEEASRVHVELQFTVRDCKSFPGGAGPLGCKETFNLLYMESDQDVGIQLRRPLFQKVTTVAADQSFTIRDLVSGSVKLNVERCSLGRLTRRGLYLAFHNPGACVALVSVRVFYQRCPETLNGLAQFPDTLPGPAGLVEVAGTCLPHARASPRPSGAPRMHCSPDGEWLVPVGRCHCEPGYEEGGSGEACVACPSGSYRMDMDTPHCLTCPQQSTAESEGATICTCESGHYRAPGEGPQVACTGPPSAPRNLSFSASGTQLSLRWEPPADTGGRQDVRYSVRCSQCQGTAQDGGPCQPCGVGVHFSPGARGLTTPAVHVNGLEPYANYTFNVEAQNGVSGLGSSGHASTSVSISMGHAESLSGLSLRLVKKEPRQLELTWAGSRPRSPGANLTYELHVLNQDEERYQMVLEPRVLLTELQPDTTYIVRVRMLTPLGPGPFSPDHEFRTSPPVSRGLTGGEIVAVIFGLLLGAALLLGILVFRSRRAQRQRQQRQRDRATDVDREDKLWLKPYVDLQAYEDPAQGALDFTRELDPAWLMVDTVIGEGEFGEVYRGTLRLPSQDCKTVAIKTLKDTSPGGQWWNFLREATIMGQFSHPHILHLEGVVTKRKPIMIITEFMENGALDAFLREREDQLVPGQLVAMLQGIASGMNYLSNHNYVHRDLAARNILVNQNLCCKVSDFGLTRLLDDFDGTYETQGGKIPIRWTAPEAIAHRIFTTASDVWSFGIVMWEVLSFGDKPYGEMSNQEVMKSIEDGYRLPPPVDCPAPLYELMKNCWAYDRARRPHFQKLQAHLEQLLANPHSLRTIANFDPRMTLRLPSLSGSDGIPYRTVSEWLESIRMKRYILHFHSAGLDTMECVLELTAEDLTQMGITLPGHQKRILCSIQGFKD
Chain of human Esterase Plasma (ES), BCHE (gene 590) (P06276 whole entry, looked up): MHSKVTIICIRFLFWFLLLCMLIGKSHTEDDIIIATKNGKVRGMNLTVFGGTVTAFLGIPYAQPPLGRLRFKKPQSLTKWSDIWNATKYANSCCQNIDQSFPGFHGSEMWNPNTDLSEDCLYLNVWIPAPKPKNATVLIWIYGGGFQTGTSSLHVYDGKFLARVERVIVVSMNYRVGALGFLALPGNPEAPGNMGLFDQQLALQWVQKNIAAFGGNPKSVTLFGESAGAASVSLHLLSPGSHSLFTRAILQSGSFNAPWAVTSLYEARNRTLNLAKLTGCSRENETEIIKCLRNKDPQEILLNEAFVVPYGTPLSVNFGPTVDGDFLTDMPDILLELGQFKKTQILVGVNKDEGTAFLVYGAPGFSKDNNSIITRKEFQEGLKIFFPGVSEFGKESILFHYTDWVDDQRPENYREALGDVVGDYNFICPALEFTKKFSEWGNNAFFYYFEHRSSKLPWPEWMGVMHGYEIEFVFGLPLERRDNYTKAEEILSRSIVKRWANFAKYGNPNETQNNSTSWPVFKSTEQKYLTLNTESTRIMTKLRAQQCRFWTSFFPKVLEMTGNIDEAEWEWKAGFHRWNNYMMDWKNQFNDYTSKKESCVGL
Chain of human Matrix Metalloproteinase-9 (MMP9), MMP9 (gene 4318) (P14780 whole entry, looked up): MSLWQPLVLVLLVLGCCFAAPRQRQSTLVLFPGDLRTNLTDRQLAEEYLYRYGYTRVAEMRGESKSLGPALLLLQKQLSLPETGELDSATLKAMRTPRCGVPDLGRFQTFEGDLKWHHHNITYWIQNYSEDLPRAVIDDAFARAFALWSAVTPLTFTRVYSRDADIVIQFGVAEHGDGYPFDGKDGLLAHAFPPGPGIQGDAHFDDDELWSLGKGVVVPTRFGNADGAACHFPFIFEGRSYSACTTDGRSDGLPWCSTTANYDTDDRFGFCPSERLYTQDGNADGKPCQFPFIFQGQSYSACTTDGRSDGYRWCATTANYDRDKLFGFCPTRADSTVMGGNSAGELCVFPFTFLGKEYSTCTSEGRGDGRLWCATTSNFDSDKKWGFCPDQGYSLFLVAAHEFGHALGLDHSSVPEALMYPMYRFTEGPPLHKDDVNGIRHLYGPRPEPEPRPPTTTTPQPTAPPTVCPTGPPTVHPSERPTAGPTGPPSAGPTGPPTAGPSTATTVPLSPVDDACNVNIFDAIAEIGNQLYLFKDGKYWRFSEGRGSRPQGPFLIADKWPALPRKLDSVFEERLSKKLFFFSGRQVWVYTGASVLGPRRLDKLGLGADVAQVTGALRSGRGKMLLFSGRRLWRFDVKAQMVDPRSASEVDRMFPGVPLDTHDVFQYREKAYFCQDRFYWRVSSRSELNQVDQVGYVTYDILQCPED
Chain of human Colony Stimulating Factor 1 Receptor (CSF1R), CSF1R (gene 1436) (P07333 whole entry, looked up): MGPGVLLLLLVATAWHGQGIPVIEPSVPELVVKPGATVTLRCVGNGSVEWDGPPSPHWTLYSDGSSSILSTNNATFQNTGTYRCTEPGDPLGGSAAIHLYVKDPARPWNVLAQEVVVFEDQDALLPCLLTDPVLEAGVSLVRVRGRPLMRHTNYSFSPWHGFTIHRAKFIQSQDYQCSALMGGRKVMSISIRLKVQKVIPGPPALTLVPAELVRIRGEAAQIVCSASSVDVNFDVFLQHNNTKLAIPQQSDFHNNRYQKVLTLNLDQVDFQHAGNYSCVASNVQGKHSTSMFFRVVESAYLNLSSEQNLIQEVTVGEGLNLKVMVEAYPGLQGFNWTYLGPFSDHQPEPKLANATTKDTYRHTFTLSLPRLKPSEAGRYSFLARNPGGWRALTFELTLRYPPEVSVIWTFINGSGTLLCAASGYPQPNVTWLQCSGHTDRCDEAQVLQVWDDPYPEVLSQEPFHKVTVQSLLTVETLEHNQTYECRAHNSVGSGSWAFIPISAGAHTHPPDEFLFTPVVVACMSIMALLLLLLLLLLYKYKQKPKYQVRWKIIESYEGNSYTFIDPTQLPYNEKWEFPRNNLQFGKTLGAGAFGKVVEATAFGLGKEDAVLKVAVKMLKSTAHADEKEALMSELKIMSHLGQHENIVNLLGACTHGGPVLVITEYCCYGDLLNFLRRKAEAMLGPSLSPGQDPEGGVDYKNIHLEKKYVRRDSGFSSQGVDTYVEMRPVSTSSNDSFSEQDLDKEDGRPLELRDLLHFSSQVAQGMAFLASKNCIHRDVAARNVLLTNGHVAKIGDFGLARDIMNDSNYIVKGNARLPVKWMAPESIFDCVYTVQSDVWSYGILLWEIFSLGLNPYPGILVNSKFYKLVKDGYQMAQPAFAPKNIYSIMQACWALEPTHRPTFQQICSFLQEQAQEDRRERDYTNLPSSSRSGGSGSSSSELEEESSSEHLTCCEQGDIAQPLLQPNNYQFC
Chain of human Elastase, ELANE (gene 1991) (P08246 whole entry, looked up): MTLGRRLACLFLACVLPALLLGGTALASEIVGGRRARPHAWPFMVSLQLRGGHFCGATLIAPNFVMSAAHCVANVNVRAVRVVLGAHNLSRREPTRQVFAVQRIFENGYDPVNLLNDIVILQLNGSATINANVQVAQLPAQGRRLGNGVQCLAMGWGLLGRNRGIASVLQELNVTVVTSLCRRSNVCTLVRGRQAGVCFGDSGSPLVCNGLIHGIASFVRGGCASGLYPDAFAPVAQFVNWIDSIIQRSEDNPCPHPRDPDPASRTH

Regarding `O=C(NO)c1ccccc1`, in test [1], the outcome was inactive.

Regarding `CC(C)(C)c1ccc(O)c(O)c1`, the call in [1] was inactive.

As for `CC1=NN(c2ccccc2)C(=O)C1`, in test [1], the outcome was inactive.

In the case of `O=C(CCCN1CCC(O)(c2ccc(Cl)cc2)CC1)c1ccc(F)cc1`, in test [2], the half-maximal activity concentration (AC50) is 6.15 µM (active).

Regarding `CCC(C)c1ccccc1O` (stereo not given), the molecule was called inactive in test [3].

With `Cc1[nH]nc2c1N=C(c1ccccc1Cl)c1cc([N+](=O)[O-])ccc1N2`, the AC50 in [4] was 0.0067 µM (active); in test [5] it was 0.00229 µM (active); in test [6], 16.9 µM (active); in test [7], 4.93 µM (active); in test [1], 8.96 µM (active); in test [9] it was 0.00229 µM (active). Moreover, the AC50 in test [10] is 0.00328 µM (active); in test [11], 35.8 µM (active); in test [12] it was 25 µM (active); in test [13], 25 µM (active); in test [14] it was 16.2 µM (active). Moreover, the molecule was classed as inactive in test [8].

As for `O=C(c1ccccc1)c1ccccc1`, the result in test [9] was inactive.

On to `CCCCCCCCCCCC`, for which the call in [1] was inactive.

For `CCCCCCCCCCCCOS(=O)(=O)O`, the outcome in test [4], in test [15], in [1], in test [3] and in test [16] was inactive. For the same molecule, the AC50 is 29.1 µM (active) in test [5]; 37.5 µM (active) in [11]; 18.1 µM (active) in test [13]; 36.7 µM (active) in [17]; 43 µM (active) in test [18]; 11.8 µM (active) in [19].

For `CS(=O)(=O)c1ccc([C@@H](CC2CCCC2)C(=O)Nc2cnccn2)cc1Cl`, the molecule was called inactive in test [15] and in test [19]. The AC50 in test [6] is 6.36 µM (active).

For `CCCCCCCCCCCCCCCCCC[N+](C)(C)Cc1ccccc1`, the AC50 in test [6] is 4.54 µM (active). Also, the molecule was classed as inactive in test [1] and in [20].

Take `CCCCCCCCCCCCCCCC(=O)OC`: the AC50 in test [6] is 6.25 µM (active).

On to `CCCCc1oc2ccccc2c1C(=O)c1cc(I)c(OCCN(CC)CC)c(I)c1`, for which the molecule was called inactive in test [2].

With `CN(C)CCOC(c1ccccc1)c1ccccc1`, in test [2], the AC50 was 11.4 µM (active).

Regarding `N=C(N)c1ccc(OCCCCCOc2ccc(C(=N)N)cc2)cc1`, the AC50 in test [2] is 6.56 µM (active).

Regarding `CCCCC=O`, the outcome in test [9] was inactive.

Regarding `CCOC(C)=O`, in test [20], the AC50 is 4.98 µM (active).

As to `CCCCC(CC)C(=O)O` (stereo not given), in test [20], the result was inactive.

As for `Cc1ccc(C(=O)c2ccccc2)cc1`, the molecule was called inactive in [1].

Take `CCCCCCCCCCCCCCC`: the outcome in test [14] was inactive.
